BAP1 inh: inhibitors of BAP1 deubiquitinase, primary screen, biochemical, Ub-AMC fluorescence, kinetic. recombinant BAP1, Ub-AMC hydrolysis fluorescence kinetic; active compounds read low. calls only at 20 µM. 72,000 compounds, 0.48% hits;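 active = activity remaining at or below 50% of control, provided the compound also passes the data quality filters; inactive = the rest, including low values that fail the filters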;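 note: 100% = DMSO wells rate and 0% = substrate alone blank rate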
MKP-1 inh: MKP-1 phosphatase inhibitors, primary screen, biochemical, in vitro; recombinant MKP-1, OMFP hydrolysis fluorescence; inhibition, %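 (compounds tested at a single concentration somewhere between 10 and 100 µM)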; 65,000 compounds, 0.15% hits;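 active = inhibition above about 50%, limit read from the data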;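 note: 0% = DMSO max control wells and 100% = wells with enzyme stopped by NaOH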
Target sequence (P28562 whole entry, looked up): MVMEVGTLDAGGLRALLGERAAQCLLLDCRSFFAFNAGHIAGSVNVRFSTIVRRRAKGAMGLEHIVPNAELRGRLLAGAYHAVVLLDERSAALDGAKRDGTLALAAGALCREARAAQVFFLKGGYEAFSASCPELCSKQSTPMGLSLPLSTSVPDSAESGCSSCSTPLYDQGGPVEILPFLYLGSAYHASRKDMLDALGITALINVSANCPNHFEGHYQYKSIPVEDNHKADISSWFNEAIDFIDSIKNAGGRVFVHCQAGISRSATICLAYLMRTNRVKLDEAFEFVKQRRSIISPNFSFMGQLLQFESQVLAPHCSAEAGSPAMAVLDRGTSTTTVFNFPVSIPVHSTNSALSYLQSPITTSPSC
Hsp90 block: tumor Hsp90 inhibitors, primary screen, cell lysate, fluorescence polarization, NCI-N417 lysate. Cy3B-geldanamycin FP displacement. 64,000 compounds, 0.35% hits. inhibition, % at 30 µM;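 active = inhibition above 50%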;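 note: 0% = tracer plus lysate wells and 100% = tracer alone without lysate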
HePTP inhibitor: inhibitors of human HePTP phosphatase, primary screen, biochemical, absorbance, leukemia target. inhibition, % at 20 µM. Tyrosine-protein phosphatase non-receptor type 7 (Homo sapiens), P35236. recombinant HePTP phosphatase activity, OD absorbance. 110,000 compounds, 0.64% hits; in the data active = inhibition above about 50%;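 note: plate controls were vehicle for no effect and reference inhibitor for full effect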
Cdc25B inh: inhibitors of Cdc25B phosphatase catalytic domain, primary screen, biochemical, OMFP fluorescence. M-phase inducer phosphatase 2 (Homo sapiens), P30305. recombinant Cdc25B, OMFP fluorescence Ex485/Em525. inhibition, %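 (compounds tested at 10 µM final in the well)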. 65,000 compounds, 0.1% hits. AID 368, 2006; in the data active = inhibition above about 50%
Active calls of the source: *; i = inactive; · = not tested or not shown; + = active, no number; ! = not active in a repeat. Compounds with a hit are over-represented: about 1.1% of the library has one in this group of screens.

SMILES	BAP1 inh	MKP-1 inh	Hsp90 block	HePTP inhibitor	Cdc25B inh
Cc1cc(C2(c3cc(C)c(NC(=O)CN4CCCCC4)c(C)c3)CCCCC2)cc(C)c1NC(=O)CN1CCCCC1	·	·	·	7	·
CC(=O)Nc1ccc2c(c1)C1C=CCC1C(c1ccccc1F)N2 (stereo unspecified)	·	·	·	2	·
CCOc1ccc(N(CC(=O)NCc2ccc(OC)cc2)S(=O)(=O)c2ccc(Br)cc2)cc1	·	·	·	6	·
O=C(COc1ccc(I)cc1)Nc1ccc2c(c1)oc1ccccc12	·	·	·	102*	·
NC[C@@H]1O[C@H](C23CC4CC(CC(C4)C2)C3)Cc2c1ccc(O)c2O	i	·	78*	·	·
O=[N+]([O-])c1cccc(CN2CCN(S(=O)(=O)c3ccc(Cl)cc3)CC2)c1	·	·	·	102*	·
COc1ccc(-c2cn3c(C)c(C(=O)Nc4cccc(C)n4)sc3n2)cc1	i	51*	-4	7	-13
O=C(OC1CCc2ccccc2C1=O)c1ccccc1O (stereo unspecified)	i	20	72*	-1	48
CCCn1nnc(NC(=O)c2cc(Br)cc(Br)c2OC)n1	i	50*	1	7	-13
CCn1c(CSc2nnc(-c3cccnc3)n2-c2ccccc2C)nc2cc(C(=O)O)ccc21	i	13	145*	-1	-2
CCOc1ccc(N2C(=O)CC(NCc3ccc(S(N)(=O)=O)cc3)C2=O)cc1 (stereo unspecified)	·	·	·	-5	·
O=C(/C=C/c1ccco1)Nc1ccc(O)cc1C(=O)O	·	·	·	98*	·
CCOC(=O)C1=C(C)NC(C)=C(C(=O)OC)C1c1cccc(Cl)c1Cl (stereo unspecified)	+!	0	-5	0	-8
CCc1cc2cc3c(cc2nc1SCC(=O)N1CCN(C(=O)c2ccco2)CC1)OCO3	i	-26	-3	2	3
O=C(O)C1Nc2c(Cl)cc(Cl)cc2C2C=CCC12 (stereo unspecified)	·	·	·	103*	·
COc1cc(OC)c([N+](=O)[O-])cc1/C=C1/C(=O)NC(=S)N(c2cccc(Br)c2)C1=O	·	·	·	5	·
Oc1ccc(C=Nc2ccc3ncccc3c2)c(O)c1	·	9	76*	7	4
O=C(CCC(NC(=O)OCc1ccccc1)C(=O)OCc1ccccc1)Oc1ccc([N+](=O)[O-])cc1 (stereo unspecified)	·	·	·	-2	·
Cc1ccc(C)n1-c1ccc(SCC(=O)O)cc1	·	·	·	103*	·
Cc1nc(=O)c(-c2ccccc2)c(C)n1-c1ccc(OCC(=O)O)cc1	·	·	·	8	·
CCC1(O)C(C)C(c2ccc(Cl)cc2)NC(c2ccc(Cl)cc2)C1C (stereo unspecified)	·	·	·	6	·
O=C(Nc1ccccc1C(=O)O)c1ccc2c(c1)C(=O)N(C1CCCCC1)C2=O	·	·	·	101*	·
O=C(COc1ccccc1)Nc1cccc(-c2nnc(-c3ccccc3)o2)c1	+	15	-3	-16	12
CCN1C(=O)/C(=C/c2ccc(OC(=O)c3cccc(C)c3)c(OC)c2)SC1=S	·	·	·	-4	·
O=[N+]([O-])c1cc([N+](=O)[O-])c2oc(-c3ccccc3)c(Br)c2c1O	·	·	·	104*	·
SMILES	BAP1 inh	MKP-1 inh	Hsp90 block	HePTP inhibitor	Cdc25B inh
O=C1NN(c2ccc(F)cc2)C(=O)/C1=C\c1ccc(-c2cccc(C(=O)O)c2)o1	·	·	·	102*	·
O=C1NC(=O)C(=Cc2ccc(-c3cc(Cl)c([N+](=O)[O-])cc3Cl)o2)C(=O)N1	·	·	·	-6	·
CCOc1cc(/C=C2\SC(=S)NC2=O)ccc1OCc1c(C)no[n+]1[O-]	·	·	·	102*	·
Cc1cc(N2C(=O)NC(=O)/C(=C\c3ccc([N+](=O)[O-])o3)C2=O)ccc1Br	·	·	·	104*	·
COc1cc(C(=O)Nc2ccc(Cc3ccncc3)cc2)cc(OC)c1OC	·	·	·	6	·
COc1ccc2oc(=O)c(C(=O)Nc3cccc(Cl)c3C)cc2c1	·	·	·	7	·
O=C(O)c1ccc2c(c1)C(=O)N(c1ccc(-c3nnc(-c4ccccc4)o3)cc1)C2=O	·	·	·	102*	·
O=C1CSC(c2cn(-c3ccccc3)nc2-c2ccc(Cl)cc2)N1Cc1ccccc1 (stereo unspecified)	·	·	·	-13	·
COC(=O)c1ccc(-n2c(C)cc(/C=C3/SC(N)=NC3=O)c2C)cc1	·	·	·	-9	·
C=CCn1c2ccccc2c2nnc(SCC(=O)N=C3NC(=O)CS3)nc21	·	·	·	56*	·
Nc1nonc1C(=O)N/N=C/c1cccc(OCC(=O)O)c1	·	·	·	3	·
N#Cc1ccc(CSc2nnc(Nc3ccccc3)s2)cc1	i	21	85*	5	18
COc1ccc(Br)cc1/C=N/OC(=O)c1ccccc1	·	·	·	9	·

Compound activity: PubChem BioAssay, several laboratories
